The record followed here is the supplement of paper PMC6555819.

Holding throughout (assay): PBM binding z-score (relative to random genomic background probes); higher = stronger binding; sequences stand for … in GC…GCGATTGACAGCGTAGAATGAAGG
The subject of experiment [1] is FXR:RXRa (NR concentration 270 nM, RXRa partner concentration 90 nM). The procedure, abridged: (§1)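 Custom Agilent 4×180K protein-binding microarrays carried double-stranded probes. Their 34-nt variable regions held direct-repeat seeds, single-nucleotide variants, half-site ablations and random human genomic background sequences. Arrays were incubated 1 h with ligand-free nuclear receptor dimers in PBS pH 7.4, 2% milk, 0.02% Triton X-100, 1 mM DTT, 0.2 mg/mL BSA and 0.4 mg/ml salmon testes DNA. Antibodies against each partner (one per run) detected binding, and scanned fluorescence was regression-normalized. Binding z-scores use random background probes as reference.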

Experiment [2] deals with LXRa:RXRa (NR concentration 270 nM, RXRa partner concentration 90 nM). A digest of the protocol:
as §1

In experiment [3] the test system is LXRa homodimer (NR concentration 270 nM). A digest of the protocol: as §1
Experiment [4] concerns LXRb:RXRa (NR concentration 270 nM, RXRa partner concentration 90 nM). The procedure, abridged: as §1
In experiment [5] the test system is LXRb homodimer (NR concentration 270 nM). A digest of the protocol: as §1
In experiment [6] the test system is PPARa:RXRa (NR concentration 270 nM, RXRa partner concentration 90 nM). The procedure, abridged: as §1
Experiment [7] has as its system PPARg:RXRa (NR concentration 180 nM, RXRa partner concentration 90 nM). The procedure, abridged: as §1
The test system of experiment [8] is PPARg:RXRa 270nM:90nM, anti-RXR (NR concentration 270 nM, RXRa partner concentration 90 nM). A digest of the protocol: as §1
Experiment [9] concerns PPARg:RXRa 30nM:10nM, anti-RXR (NR concentration 30 nM, RXRa partner concentration 10 nM). A digest of the protocol:
as §1

Experiment [10] relates to PPARg:RXRa 90nM:30nM, anti-RXR (NR concentration 90 nM, RXRa partner concentration 30 nM). The procedure, abridged:
as §1

For experiment [11], the system named is PPARg:RXRa DBDmut IVT, anti-RXR (DBD mutation: RXRa K156A/R161A, NR concentration 270 nM, RXRa partner concentration 90 nM). The procedure, abridged:
as §1

Experiment [12] has as its system PPARg:RXRa IVT, anti-PPARg (NR concentration 270 nM, RXRa partner concentration 90 nM). The procedure, abridged: as §1
The test system of experiment [13] is PPARg DBDmut:RXRa IVT, anti-PPARg (DBD mutation: PPARg1 K132A/R137A, NR concentration 270 nM, RXRa partner concentration 90 nM). The procedure, abridged:
as §1

Experiment [14] deals with PPARg DBDmut IVT, anti-PPARg (DBD mutation: PPARg1 K132A/R137A, NR concentration 270 nM). A digest of the protocol:
as §1

Experiment [15] concerns PPARg homodimer (NR concentration 180 nM). A digest of the protocol: as §1
For experiment [16], the system named is PXR:RXRa (NR concentration 270 nM, RXRa partner concentration 90 nM). A digest of the protocol:
as §1

For experiment [17], the system named is PXR homodimer (NR concentration 270 nM). A digest of the protocol:
as §1

Experiment [18] relates to RARa:RXR (NR concentration 270 nM, RXRa partner concentration 90 nM). The procedure, abridged:
as §1

Experiment [19] has as its system RARa homodimer (NR concentration 270 nM). A digest of the protocol:
as §1

For experiment [20], the system named is RARb:RXRa (NR concentration 270 nM, RXRa partner concentration 90 nM). The procedure, abridged: as §1

With ACTATTAATTGAGACGAGGGCAACCGATAGGTTG, the PBM binding z-score came to 0.638 in experiment [1]; 0.579 in experiment [2]; 0.685 in experiment [3]; 0.313 in experiment [4]; 0.479 in [5]; 0.542 in experiment [6]. For the same sequence, the PBM binding z-score in [7] amounted to 0.7; in [8], 0.479; in experiment [9], 0.271; in [10] it was 0.408; in experiment [11] it was 0.0464; in experiment [12], 0.914. Further, the PBM binding z-score was found to be 1.03 in experiment [13]; 1.13 in experiment [14]; 2.25 in [15]; 0.755 in experiment [16]; 1.25 in experiment [17]; 0.914 in experiment [18]. Also, the PBM binding z-score in [19] stood at 1.68; in experiment [20], 1.01.
As for CGTCCTAGGTCAATGCTAGGTCAGTGAAAGCATT, the PBM binding z-score in [1] came to 3.74; in [2], 3.83; in experiment [3], 1.98; in experiment [4], 2.38; in experiment [5] it was 0.076; in [6], 3.34. Moreover, the PBM binding z-score in [7] worked out at 1.92; in experiment [8] it was 2.52; in experiment [9], 0.255; in experiment [10], 1.31; in [11], 3.18; in experiment [12], 3.31. The PBM binding z-score in experiment [13] is -0.391; in [14], -0.333; in experiment [15], 2.76; in [16] it was 2.57; in experiment [17] it was -0.195; in experiment [18] it was 4.13. Besides, the PBM binding z-score is -0.0967 in [19] and 4.06 in [20].
As to TCTAGCAGGCCAGAGGGTCACCCAAGAGGTACGG, the PBM binding z-score is 1.31 in experiment [1]; 1.35 in experiment [2]; -0.606 in experiment [3]; 1.36 in [4]; -0.868 in [5]; 2.83 in experiment [6]. Also, the PBM binding z-score was 1.73 in [7]; 2.84 in experiment [8]; 1.92 in [9]; 2.71 in [10]; 0.386 in experiment [11]; 0.974 in [12]. Further, the PBM binding z-score in experiment [13] was -0.634; in experiment [14], -0.348; in [15], 0.411; in experiment [16], 2; in experiment [17] it was -0.502; in [18], 2.95. The PBM binding z-score in experiment [19] turned out to be 0.0468; in experiment [20] it was 2.43.
Regarding GCATATAGGTAATACAAGGTAAAAGTCCGATTGT, the PBM binding z-score in [1] was 1.02; in [2], 0.511; in experiment [3] it was -0.476; in [4] it was -0.189; in experiment [5] it was -0.093; in [6], 0.669. The PBM binding z-score in [7] was 1.14; in [8] it was 0.607; in [9], -0.0355; in experiment [10] it was 0.325; in experiment [11], 3.98; in experiment [12], 2.51. In addition, the PBM binding z-score in experiment [13] is 0.397; in [14] it was 1.1; in experiment [15], 0.166; in experiment [16] it was 0.0106; in experiment [17] it was -0.11; in [18], 0.364. The figures for the PBM binding z-score in experiment [19] and in experiment [20] were 0.741 and -0.207, respectively.
In the case of CCGACTGGGGCAAGGTTAACATAACGCACAGCCA, the PBM binding z-score in experiment [1] is 0.315; in experiment [2], 0.681; in [3], -0.0664; in experiment [4], 0.737; in [5] it was -0.786; in experiment [6] it was 2.59. For the same sequence, the PBM binding z-score stood at 4.38 in experiment [7]; 4.92 in experiment [8]; 2.68 in experiment [9]; 4.38 in [10]; 3.28 in [11]; 3.69 in [12]. The PBM binding z-score is 0.246 in experiment [13]; -0.475 in experiment [14]; 0.856 in experiment [15]; 0.52 in experiment [16]; -0.244 in experiment [17]; 0.896 in experiment [18]. In addition, the PBM binding z-score in experiment [19] worked out at 0.086; in experiment [20] it was 1.74.
Turning to ATCTCTAGGTAACCAAGCTCAGTGAATGCCGAAC, the PBM binding z-score in experiment [1] was 0.0567; in experiment [2], -0.156; in [3], -0.0842; in experiment [4], -0.416; in experiment [5] it was 0.643; in experiment [6], 0.0797. Moreover, the PBM binding z-score in experiment [7] is 0.181; in experiment [8] it was 0.28; in experiment [9] it was -0.0374; in experiment [10], 0.235; in [11], 2.93; in experiment [12] it was 2.13. Moreover, the PBM binding z-score is 1.25 in [13]; 0.885 in experiment [14]; 0.709 in experiment [15]; -0.105 in experiment [16]; 0.251 in experiment [17]; 0.193 in experiment [18]. The PBM binding z-score in experiment [19] is 0.798; in experiment [20], 0.0628.
For the sequence ACAGACAAGTGAGTGAAGGTAACTCAGCTGGACG, the PBM binding z-score is -0.054 in experiment [1]; -0.258 in experiment [2]; -0.475 in experiment [3]; -0.57 in experiment [4]; -0.342 in experiment [5]; -0.314 in [6]. Further, the PBM binding z-score in experiment [7] was 0.674; in [8] it was -0.0179; in [9], -0.202; in [10], -0.0069; in experiment [11], -0.268; in [12] it was -0.138. For the same sequence, the PBM binding z-score in experiment [13] is 0.174; in [14], 0.39; in experiment [15], -0.0501; in [16], -0.521; in [17], -0.267; in experiment [18], -0.183. Besides, the PBM binding z-score in experiment [19] is -0.707; in experiment [20] it was -0.0703.
